# Assay results reported in ChEMBL document CHEMBL3988442, “University of Dundee, Small-Polar-MMV Screening Library” (2021).
# In all, about 69,000 compounds went through this assay and about 1,000 (1.4%) showed an effect of 50% or more. This is one part of a sample in which strong results are shown more often than they occur.
# Tested on: Leishmania donovani
# Assay: Leishmania intramacrophage assay
# Assay type: functional, organism-based
# Set-up: scale not given: in the data most compounds retested in dose-response had high values
structure (smiles),measurement,setting,value
CC(=O)NCCN1CCC(c2cccs2)CC1,Percent Effect,"30 µM, 30.03 µM",14.89%
COCC(=O)NC1CC2(CCN(Cc3ccco3)CC2)c2ccccc21.O=C(O)C(F)(F)F (centres undefined),Percent Effect,"30 µM, 30.03 µM",-18.66%
CCOCC1CCN(C(=O)Nc2ccc(-c3csnn3)cc2)C1 (centres undefined),Percent Effect,"30.3 µM, […]",-4.056%
CCCC(=O)NC1CCN(c2ccccc2S(=O)(=O)CC)CC1,Percent Effect,30 µM,-8.378%
Cc1ccc(C)c(N2CCN(CC3(O)CCNC3)CC2)c1 (centres undefined),Percent Effect,"30.3 µM, […]",98.99%
CCOc1ccccc1N1CCN(CC2(O)CCCNC2)CC1 (centres undefined),Percent Effect,"30.3 µM, […]",12.99%
Cc1ccc(NCC2(O)CCNCC2)cc1C,Percent Effect,"30.3 µM, […]",-19.76%
Cc1ccccc1N1CCCN(CC2(O)CCCNC2)CC1 (centres undefined),Percent Effect,"30.3 µM, […]",97.82%
CSCC(=O)N1CCCN(c2ccccc2C)CC1,Percent Effect,"30 µM, 30.03 µM",12.81%
Cc1ccc(C2(CN3CCN(c4ncccn4)CC3)CCNCC2)nc1,Percent Effect,"30.3 µM, […]",-2.357%
OC(CNCCc1nnc2ccccn12)c1ccc2c(c1)OCO2 (centres undefined),Percent Effect,"30.3 µM, […]",14.08%
CCn1c(CN2CCCC2)nnc1C1CCN(Cc2ccc(C)o2)CC1,Percent Effect,"30 µM, 30.03 µM",43.06%
CC[C@@]1(O)CCN(C(=O)CCSCc2ccc(F)cc2)C[C@H]1O,Percent Effect,"30.3 µM, […]",-8.433%
CCc1cnc(CN(C)C2CCN(CC3CCC3)C2)o1 (centres undefined),Percent Effect,"30.3 µM, […]",50.08%
CCc1cnc(CN(C)C2CCN(CC3CCN(C(C)=O)CC3)C2)o1 (centres undefined),Percent Effect,"30.3 µM, […]",21.9%
CCc1cnc(CN(C)C2CCN(CC3CCOCC3)C2)o1 (centres undefined),Percent Effect,"30.3 µM, […]",46.35%
CC1(C)CN(Cc2csc(CS(C)(=O)=O)n2)Cc2ccccc21,Percent Effect,"30.3 µM, […]",-3.043%
Cc1cccc(N2CCN(CCNC(=O)c3ccnn3C)CC2)c1,Percent Effect,"30 µM, 30.03 µM",32.04%
Fc1ccc(C(CNc2ccncn2)N2CCCC2)cc1 (centres undefined),Percent Effect,"30.3 µM, […]",64.07%
Fc1ccc(C(CNc2ccncn2)N2CCCCC2)cc1 (centres undefined),Percent Effect,"30.3 µM, […]",33.33%
Fc1ccccc1C(CNc1ccncn1)N1CCCC1 (centres undefined),Percent Effect,"30.3 µM, […]",13.69%
O=C(CCN1CCCCO1)NCc1cn2c(n1)SCC2,Percent Effect,"30.3 µM, […]",-7.597%
CC(CNC(=O)c1cnc[nH]1)Oc1ccc(Cl)cc1 (centres undefined),Percent Effect,"30.3 µM, […]",-8.982%
CS(=O)(=O)Cc1nc(CNc2ccc(F)c(F)c2)cs1,Percent Effect,"30.3 µM, […]",-2.721%
Cc1cc(C)n(CCCn2cncc2-c2ccc3c(c2)CC(C)N3C)n1.Cl (centres undefined),Percent Effect,"30.3 µM, […]",2.187%
Cc1nonc1OCCNC(=O)COc1ccc(F)cc1F,Percent Effect,"30.3 µM, […]",56.45%
Cc1nonc1OCCNC(=O)COc1ccc(Cl)cc1Cl,Percent Effect,"30.3 µM, […]",19.12%
Cc1noc(Cl)c1CC(=O)NCCOc1ccc(F)cc1F,Percent Effect,"30.3 µM, […]",8.93%
O=C(c1ccc(COc2ccc(Cl)cc2)o1)N1N=CCC1(O)C(F)(F)F (centres undefined),Percent Effect,"30.3 µM, […]",-74.85%
CCSCCC(C)N(C)C(=O)c1ccc(C)o1 (centres undefined),Percent Effect,"30.3 µM, […]",26.69%
Cn1ccnc1CN1CCc2c(COCC3CC3)nn(C)c2C1,Percent Effect,"30.3 µM, […]",17.02%
Cc1cc(CN2CC[C@@H]3[C@@H](CCC(=O)N3CCc3c[nH]cn3)C2)oc1C,Percent Effect,"30.3 µM, […]",21.24%
O=C(c1nnn(-c2ccccc2Cl)c1-c1ccccn1)N1CCSCC1,Percent Effect,"30.3 µM, […]",1.038%
CCC(=O)NCC(=O)NC(C)c1sc(-c2ccccc2F)nc1C (centres undefined),Percent Effect,"30.3 µM, […]",52.49%
COCC(=O)NC(C)c1sc(-c2ccccc2F)nc1C (centres undefined),Percent Effect,"30.3 µM, […]",18.86%
CC(=O)NCCC(=O)NC(C)c1sc(-c2ccccc2F)nc1C (centres undefined),Percent Effect,"30.3 µM, […]",-1.241%
CC(CNC(=O)Nc1cn[nH]c1)N1CCCC1 (centres undefined),Percent Effect,30 µM,4.879%
CC(=O)N(C)c1nc(CN2CCN(Cc3nccn3C)CC2)cs1,Percent Effect,"30.3 µM, […]",5.012%
O=S(=O)(c1c(Cl)nc2sccn12)N1CCC2(CCNCC2)C1,Percent Effect,"30.3 µM, […]",51.47%
CN1CCCC2(CCN(S(=O)(=O)c3c(Cl)nc4sccn34)C2)C1=O (centres undefined),Percent Effect,"30.3 µM, […]",41%
O=S(=O)(c1c(Cl)nc2sccn12)N1CCCC2(CCNC2)C1 (centres undefined),Percent Effect,"30.3 µM, […]",49.51%
CSCCc1n[nH]c2c1CN(S(=O)(=O)c1c(C)nn(C)c1C)CC2,Percent Effect,"30.3 µM, […]",-0.401%
CCCSc1ccccc1NC(=O)N1CCN(C(=O)c2ccc[nH]2)CC1,Percent Effect,"30.3 µM, […]",22.55%
c1ccc(-c2nc3c(c(NCc4n[nH]c5c4CCC5)n2)CCNC3)cc1,Percent Effect,"30.3 µM, […]",100.2%
c1ccc(-c2nc3c(c(NCc4nnc5n4CCC5)n2)CCNC3)cc1,Percent Effect,"30.3 µM, […]",11%
c1coc(-c2nc3c(c(NCc4n[nH]c5c4CCC5)n2)CCNCC3)c1,Percent Effect,"30.3 µM, […]",1.11%
Cc1ncsc1CN1CC(C)(C2CC2)CC1=O (centres undefined),Percent Effect,"30.3 µM, […]",-1.864%
CC(=O)N1CCC(C)(c2cc(C(=O)NCC(C)(C)C)nc(C)n2)CC1,Percent Effect,"30.3 µM, […]",-26.7%
Cc1[nH]c2ccc(CNC3CCN(Cc4ccccn4)CC3)cc2c1C,Percent Effect,"30.3 µM, […]",65.08%
Cc1cc(NC2CCN(Cc3ccccn3)CC2)n2nc(C)c(C)c2n1,Percent Effect,"30.3 µM, […]",27.06%
Cc1n[nH]c2ncc(CNC3CCN(Cc4ccccn4)CC3)cc12.Cl,Percent Effect,"30.3 µM, […]",23.69%
Cc1cc2[nH]c(=O)c(=O)[nH]c2cc1S(=O)(=O)NC1CCC(C)CC1 (centres undefined),Percent Effect,"30.3 µM, […]",6.826%
Cc1cc2nc(O)c(O)nc2cc1S(=O)(=O)NC1CC1,Percent Effect,"30.3 µM, […]",53.32%
Cc1cc2[nH]c(=O)c(=O)[nH]c2cc1S(=O)(=O)NC1CCCCC1,Percent Effect,"30.3 µM, […]",4.835%
